# Source: PubChem BioAssay AID504832 (National Center for Advancing Translational Sciences (NCATS), 2011)
# Among all 310,000 compounds or so, about 18,000 (5.8%) were called active. Entries that show only a call come without a potency. Another 22% or so got no clear call; they are omitted. The sample holds actives, similar compounds and a random draw of the others, so the mix is not that of the screen. Calls come from the whole dose curve; as a rule, active = well fitted inhibition curve with a large enough effect; inconclusive = small, poorly fitted or top-dose-only effect, or another doubt; inactive = no such curve, though single readings can be large or run the other way.
# Assay: Primary qHTS for delayed death inhibitors of the malarial parasite plastid, 48 hour incubation
# Conditions: P. falciparum luciferase growth in erythrocytes; series mostly up to 28.7 µM
# Procedure, shortened: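 Compounds are pin-transferred into medium, infected erythrocytes (2% hematocrit, 0.1% parasitemia final) are added, and plates sit one parasite generation at 37 C in 5% CO2. Detection reagent is then added and luminescence measured.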
# Potency is the fitted concentration of half-maximal effect.
Structure (SMILES),Potency,"activity change, negative = inhibition"
Cn1c(CCC(=O)Nc2ccccc2F)nnc1SCC(=O)Nc1ccccc1Cl,inactive,
COc1ccc(-n2c(-c3ccc(OC)c(OC)c3)n[nH]c2=S)cc1,inactive,
Cc1cc(NC(=O)CCC(=O)N(Cc2ccccc2)C(C(=O)NC2CCCC2)c2ccc(C)o2)no1 (configuration not stated),inactive,
COc1ccc(N(CC(=O)NCC2CCCO2)C(=O)CCC(=O)Nc2nccs2)c(OC)c1 (configuration not stated),inactive,
CCN(CC)S(=O)(=O)c1ccc(N2CCOCC2)c(NC(=O)C(C)Oc2ccc(F)cc2)c1 (configuration not stated),4.65 µM (active),
O=C(Nc1ccnc(-c2ccncc2)n1)c1cccs1,11.7 µM (active),
COc1cccc(C2=CC(=O)C[C@H](c3ccc(F)cc3)C2)c1OC,inactive,
CC(C)c1ccc(S(=O)(=O)N2CCC3(CC2)OCCO3)cc1,inactive,
CC(=O)CC[C@@H](C)O[C@@H]1OC(C)[C@H](O)CC1O (some centres not stated),inactive,
Cc1ccc(NC(=O)C/C(N)=N/O)cc1Cl,inactive,
CC(c1ccccc1)(c1ccccc1)c1ccncc1,16.5 µM (active),
CCOc1ncccc1C(=O)OCC(=O)NC1CC1,inactive,
COc1ccc(S(=O)(=O)N2CCOCC2)cc1NC(=O)CSc1cc(C)ccc1C,inactive,
Cc1cccc(NC(=O)c2sc3nc(N4CCOCC4)c4c(c3c2N)CCCC4)c1,inactive,
Cc1cc2c(c(=O)n1Cc1ccccc1)C1O[C@](CCCCN3C(=O)c4ccccc4C3=O)(Cc3ccccc31)O2,0.675 µM (active),
Cc1occc1-c1nnc(SCC(=O)NC2(C#N)CCCC2)n1C,inactive,
COc1cc(OC)cc(C(=O)NC2CCN(C(=O)N3c4ccccc4Sc4ccccc43)CC2)c1,13.1 µM (active),
CCN(C(=O)CSc1ncnc2sccc12)c1c(N)n(Cc2ccccc2)c(=O)[nH]c1=O,inactive,
CCCc1ccc(OCCNC(=O)c2ccccc2Br)cc1,inactive,
CN1CCc2ccccc2C1Cc1ccccc1NC(=O)c1sc2ccccc2c1Cl (configuration not stated),8.28 µM (active),
CCNS(=O)(=O)c1ccc(CCC(=O)N2CCN(c3ccc(OC)cc3)CC2)cc1,inactive,
COc1ccc(NC(=O)CCCNC(=O)Cn2cnc3sc4c(c3c2=O)CCCC4)cc1OC,inactive,
CCn1nccc1C(=O)Nc1ccc(S(=O)(=O)NC23CC4CC(CC(C4)C2)C3)cc1,6.57 µM (active),
CCN(CC)S(=O)(=O)c1ccc(N2CCOCC2)c(NC(=O)C2CSC3(C)CCC(=O)N23)c1 (configuration not stated),inactive,
Cc1cc(-c2csc(N)n2)c(C)n1-c1ccccc1,14.7 µM (active),
CN(CCOc1ccc(Br)cc1)CC(=O)Nc1cccc(S(=O)(=O)NC2=NCCC2)c1,inactive,

Structure (SMILES),Potency,"activity change, negative = inhibition"
Cc1ccc2[nH]cc(CCNC(=O)C3CCCCC3)c2c1,inactive,
Cc1ccc(NC(=O)CN(C)C(=O)c2ccc(Br)o2)cc1,inactive,
O=c1c2ccccc2ccc2ccc(P(=O)(O)O)cc12,inactive,
Cc1cccc(C)c1NC(=O)COC(=O)c1ccccc1O,inactive,
COc1ccc(CCn2nnnc2C(c2ccccc2)N2CCN(C)CC2)cc1OC (configuration not stated),inactive,
CC1=NN(/C(=N\c2nnc(C)s2)Nc2ccccc2)[C@H](c2ccc(C)cc2)S1,8.28 µM (active),
OCC[C@H]1C[C@H](O)[C@@H](O)[C@]2(CCc3ccccc3O2)O1,inactive,
O=C(Nc1ccc(F)cc1)C(=O)c1cn(CC(=O)N2CCOCC2)c2ccccc12,inactive,
CCOC(=O)C1CCN(C(=O)CC2C(=O)N(Cc3ccccc3)C(C)c3nc4ccccc4n32)CC1 (configuration not stated),7.38 µM (active),
COC(=O)c1ccc(NC(=O)CSc2nnc(C3CC3)n2C)cc1,inactive,
O=C(COC(=O)/C=C/c1ccc(OC(F)F)cc1)NC1CCCCC1,inactive,
CC(=O)N1CCN(C(=O)C2(NC(=O)Nc3ccc(C)cc3)CCCCC2)CC1,inactive,
Cc1nn(C)cc1CNC(=O)Nc1ccc(Cl)cc1,inactive,
COc1ccc(N2CCN(C(=O)C3CCN(C(=O)c4ccccc4Cl)CC3)CC2)cc1,inactive,
O=C(c1c(F)cccc1F)N1CCN(c2ncc(Br)cn2)CC1,inactive,
Cc1nn(C(=O)c2ccoc2C)c(N)c1-c1ccccc1,inactive,
Cc1ccc(C(=O)Nc2nnc(C3=COCCO3)o2)cc1C,inactive,
CCS(=O)(=O)N1CCCC(C(=O)NCc2ccc(C)cc2)C1 (configuration not stated),inactive,
CN(C(=O)CN1C(=O)NC(C)(CCc2ccccc2)C1=O)c1ccccc1 (configuration not stated),inactive,
COc1ccc(C)cc1NC(=O)CSc1nnc2ccc(-c3ccccn3)nn12,inactive,
COc1cc(C(=S)NC2CCCCC2)ccc1O,10.4 µM (active),
CN(c1cccc(NC(=O)Nc2ccc(Cl)cc2)c1)S(C)(=O)=O,inactive,
COC(=O)c1ccc(NC(=O)CSc2nc(N)c(NC(=O)c3ccc(Br)o3)c(=O)[nH]2)cc1,inactive,
COc1ccc(/C=C/C(=O)OCC(=O)NCc2cccs2)cc1OC,inactive,
Cc1ccc(C)c(-c2nnc(NC(=O)CS(=O)(=O)c3ccccc3)o2)c1,13.1 µM (active),
O=C(NCCCn1ccnc1)c1ccccc1F,inactive,

Structure (SMILES),Potency,"activity change, negative = inhibition"
Cc1ccc(F)cc1NC(=O)Cc1nn(C)c(=O)c2ccccc12,inactive,
O=C(Cn1c(NCCO)nc2ccccc21)c1ccc(Cl)cc1Cl,13.1 µM (active),
NC1=NC[C@@H](Cc2ccc(O)cc2)N1CC1CCCCC1,6.57 µM (active),
CC(C)C(c1nnnn1C(C)(C)C)N1CCN(Cc2cccnc2)CC1 (configuration not stated),inactive,
CCCCCCC(=O)Nc1nc(C)c(-c2csc(Nc3cc(Cl)ccc3OC)n2)s1,4.65 µM (active),
C=CCOc1ccc(/C=C/C(=O)OCC(=O)NC2CCCCCC2)cc1,inactive,
COc1ccc(CCNC(=O)COc2ccc3c(c2)OCO3)cc1,inactive,
COc1ccc(OC)c(C(=O)NC(CC(N)=O)c2ccc(N3CCC(N4CCCCC4)CC3)c([N+](=O)[O-])c2)c1 (configuration not stated),inactive,
COc1ccc(CNc2cc(C)cc(C)c2)cc1OC,inactive,
COc1ccccc1NC(=O)c1cc(Cl)nnc1Cl,inactive,
COc1ccc(C(=O)Cc2cnn(-c3ccccc3)c2)c(O)c1,inactive,
O=C(NC1CCCC1)C(c1ccco1)N(C(=O)c1csnn1)c1ccccc1 (configuration not stated),inactive,
CCCCc1nc2ccccc2c(NC(=O)CN2CCN(C)CC2)c1CCC,inactive,
Cc1cc(-c2csc(N)n2)c(C)n1Cc1ccccc1,11.7 µM (active),
CCOC(=O)c1c(CN2CCOCC2)n(-c2ccccc2)c2ccc(O)cc12,10.4 µM (active),
Cc1cc(C(=O)N2CCN(c3ccccn3)CC2)c(C)o1,inactive,
CCOC(=O)N1CCN(S(=O)(=O)N2CCCC(C(=O)NCCCN3CCC(C)CC3)C2)CC1 (configuration not stated),inactive,
CCOC(=O)C1=C(CC)Nc2ccccc2N=C1N,inactive,
CCn1c(C(O)c2cc(OC)ccc2OC)nc2ccccc21 (configuration not stated),inactive,
Cc1cc(=O)oc2c3c(cc(OCC(=O)N[C@H](C(=O)O)c4ccccc4)c12)OC(C)(C)CC3,inactive,
Cc1ccc(N2CCN(c3ccc([N+](=O)[O-])cn3)CC2)c(C)c1,,-8.92% [at 0.00184 µM] (inactive)
Cc1ccc(S(=O)(=O)CCC(=O)Nc2nnc(CC(C)C)s2)cc1,inactive,
Cc1cc(Nc2ccc(Br)cc2F)n2ncnc2n1,inactive,
CC(C)(C)NC(=O)C(c1ccc(Cl)cc1)N(CCO)C(=O)c1snc(C(N)=O)c1N (configuration not stated),6.57 µM (active),
CN(CC(=O)Nc1ccc(F)c(F)c1F)C(=O)Cn1cnc2c1c(=O)n(C)c(=O)n2C,inactive,
CCOc1cc(NC(=O)Nc2ccccc2)c(OCC)cc1NC(=O)CC,inactive,

Structure (SMILES),Potency,"activity change, negative = inhibition"
COc1ccccc1-c1nc(SC)n[nH]1,inactive,
O=C(NC1CCCCC1)C1CCC(CNS(=O)(=O)c2ccccc2)CC1 (configuration not stated),inactive,
O=C(NC1CC1)C(Cc1ccccc1)NS(=O)(=O)c1ccccc1F (configuration not stated),inactive,
Cc1ccc(OCCCC(=O)Nc2ccc(S(=O)(=O)Nc3cc(C)nc(C)n3)cc2)cc1,inactive,
CC(=O)Nc1ccc(S(=O)(=O)N(C)c2nc3ccccc3nc2Cl)cc1,inactive,
c1ccc2c(c1)CSc1sccc1C2=C1CCNCC1,11.7 µM (active),
Cc1[nH]nc(-c2ccc(OCc3cnn(-c4ccccc4)c3)cc2O)c1Oc1ccc(Cl)cc1,5.22 µM (active),
CCN(CC)CCN(C(=O)c1ccc(S(=O)(=O)N2CCOCC2)cc1)c1nc2cc3c(cc2s1)OCCO3,inactive,
CC(C)c1ccc(/C=C/C(=O)NCCCN2CCOCC2)cc1,inactive,
Cc1ccc(N2C(=O)C3C4C=CC(CC4)C3C2=O)cc1Br (configuration not stated),inactive,
O=C1NC(c2ccccc2)Oc2ccccc21 (configuration not stated),inactive,
CCOC(=O)C1CCN(Cc2nnc(-c3cccc(Br)c3)o2)CC1,inactive,
C=CCOc1cccc(C2NC(=O)c3ccccc3O2)c1 (configuration not stated),inactive,
O=C(Cc1ccccc1)Nc1cccc(NC(=O)c2ccccc2)c1,inactive,
Cc1onc(-c2c(Cl)cccc2Cl)c1C(=O)NNC(=O)c1c(-c2c(Cl)cccc2Cl)noc1C,8.28 µM (active),
O=C(COC(=O)Cc1ccccc1F)NNC(=O)c1ccc(Cl)cc1,inactive,
Cc1ccc2nc(N3CCN(C(=O)c4ccco4)CC3)sc2c1,inactive,
Cc1nc([N+](=O)[O-])cn1CC(=O)Nc1ccc(Cl)cc1,inactive,
O=C(COc1coc(CN2CCN(c3ccccc3)CC2)cc1=O)N1CCc2ccccc21,inactive,
CCn1c(SCC(=O)NNC(=O)c2ccc(OC)cc2)nnc1C(C)C,inactive,
O=C(COC(=O)c1cccs1)NCc1cccs1,inactive,
CCOCc1nnc(NC(=O)CCS(=O)(=O)Cc2ccccc2)s1,inactive,
O=C(CCCO)N/N=C/c1cc(Br)ccc1O,inactive,
CC(C)(C)c1ccc(NC(=O)COC(=O)CCc2nc3ccccc3c(=O)[nH]2)cc1,inactive,
